Compounds without any hit were thinned out: in the full panel of roughly 79,000, 15% have a hit. Values without a mark were called inactive. Active and inactive are the calls of the source. Rule as the data show it: active = growth inhibition above about 70%; inactive = the rest. Where a SMILES comes first, the peptide text is derived from it. The star is where a group is joined. Cbz = O=C(OCc1ccccc1)*; Bn = c1ccc(C*)cc1
Assays:
[1] = NCI Yeast Anticancer Drug Screen. Data for the rad50 strain (AID 155);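 also: 0% = growth of vehicle-only cultures of the same strain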; conditions: S. cerevisiae rad50 strain growth inhibition; at 50.0 µM; stronger effect = higher value
Procedure, shortened: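 Growth of the mutant yeast was measured after compound exposure and referenced to vehicle-treated cultures.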

[2] = NCI Yeast Anticancer Drug Screen. Data for the mec2-1 strain (AID 157); conditions: S. cerevisiae mec2-1 strain, at 50.0 µM, stronger effect = higher value
Procedure, shortened: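 Growth inhibition is read against vehicle-treated controls after compound exposure of the mec2-1 yeast strain, which is defective in DNA damage repair or cell cycle control.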

[3] = NCI Yeast Anticancer Drug Screen. Data for the sgs1 mgt1 strain (AID 161);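 also: 0% = growth of cultures given vehicle only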; conditions: S. cerevisiae sgs1 mgt1 strain, at 50.0 µM, stronger effect = higher value
Procedure, shortened: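 Percent growth inhibition was derived by comparing compound-exposed mutant yeast with vehicle-exposed cultures. The strain carries alterations in DNA damage repair.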

[4] = NCI Yeast Anticancer Drug Screen. Data for the cln2 rad14 strain (AID 165);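 also: 0% = growth equal to vehicle treated cultures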; conditions: S. cerevisiae cln2 rad14 strain, at 50.0 µM, stronger effect = higher value
Procedure, shortened: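 Growth inhibition, relative to vehicle-treated controls, is the read-out. The test organism is a yeast strain with defined genetic alterations, cln2 rad14.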

[5] = NCI Yeast Anticancer Drug Screen. Data for the bub3 strain (AID 167); conditions: S. cerevisiae bub3 mutant strain, at 50.0 µM, stronger effect = higher value
Procedure, shortened: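 Whole-cell yeast assay. The mutant strain was incubated with compounds, and growth inhibition was determined by comparison with vehicle-treated cells.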

[6] = NCI Yeast Anticancer Drug Screen. Data for the mlh1 rad18 strain (AID 175); conditions: S. cerevisiae mlh1 rad18 strain growth inhibition; at 50.0 µM; stronger effect = higher value
Procedure, shortened: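 Cells of a genetically altered yeast strain, deficient in DNA damage repair, were treated with compound. Their growth was then compared with that of vehicle-treated cultures to give inhibition.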

Structure (SMILES) | growth inhibition [1] | growth inhibition [2] | growth inhibition [3] | growth inhibition [4] | growth inhibition [5] | growth inhibition [6]
Nc1nc(SC2CCCCC2)nc2c1ncn2C1OC(CO)C(O)C1O (centres undefined) | -49.5% | -33% | -8.15% | 0.7% | -4.75% | -13.7%
Cn1cnc(CC(=O)O)c1 | 4.85% | -6.6% | -12.5% | 5.25% | 11% | -0.05%
Cc1cc(C(=O)CSC(=S)SC(C)(C)C)ccc1Cl | 9.3% | -30.1% | -5.85% | 4.45% | -17.9% | -5.2%
Nc1ccc2c(c1)C(=O)CCCC2 | 1.55% | -8.95% | -2.15% | -10.1% | 1.25% | 14.1%
O=C1CSC(c2cccc(Cl)c2)N1N1C(=O)CSC1c1cccc(Cl)c1 (centres undefined) | 6.3% | 19.4% | -7.15% | -0.6% | 2.05% | 13.4%
O=C1OC2c3ccccc3C3CC(=O)C2C13 (centres undefined) | 10.2% | -5.7% | 9.35% | 6.25% | 1.25% | 7.65%
O=C(COc1ccc(Cl)cc1)Nc1cccc([N+](=O)[O-])c1 | 2.55% | 17.1% | 2.45% | -5.7% | 18.9% | 6.7%
CC[C@@H](C)[C@H]([C@H](CC(=O)N1CCC[C@@H]1[C@@H](OC)[C@H](C)C(=O)N[C@H](Cc1ccccc1)c1nccs1)OC)N(C)C(=O)[C@H](NC(=O)[C@@H](C(C)C)N(C)C)C(C)C | 6.95% | -22.6% | -2.2% | 8.3% | 20.3% | 16.8%
NC(=O)NC(=O)OCC(F)(F)C(F)(F)C(F)(F)C(F)(F)C(F)(F)C(F)(F)C(F)(F)F | 45.8% | 9.9% | 31.4% | 15.6% | -0.45% | 6.85%
O=S1(=O)CC(c2ccccc2)(c2ccccc2)Nc2ccccc21 | -6.55% | -14.8% | 0.45% | -5.65% | -11.3% | -18.1%
COc1cc2c(c([N+](=O)[O-])c1)NC(=O)C(C)S2 (centres undefined) | -11.3% | -33.6% | -19.4% | 28.8% | 2.15% | 3.65%
C=CCOC(=O)NCC(=O)NC(C)C(N)=O (centres undefined) | -22.7% | -14.2% | -19.1% | 2.55% | -5.5% | 4.25%
CC1(C)OS(=O)(=O)C=C1Br | 16.7% | -9.8% | -4.15% | -16% | -8.4% | -16.6%
C=C(C)[C@@H]1CC=C(CO)CC1 | 15.7% | -1.95% | 0.45% | 22.1% | 28.3% | 8.4%
CC(C)C(NC(=O)C(CSCc1ccccc1)NC(=O)OCc1ccccc1)C(N)=O (centres undefined) (Cbz-Cys(Bn)-Val-NH2; configuration not given here) | 8.8% | 16.1% | 1.6% | -3.65% | -0.9% | 30.6%
CC(C)c1cccc(C(C)(C)C)n1 | 16.1% | 30.5% | -2.7% | -3.65% | 0.3% | 11.1%
CCCCOC(OCCCC)C(C)(C)CN(C)C | 14.9% | 13.2% | 13.4% | 17.9% | 7.15% | 19.1%
Cc1ccc(CN(C)N=Nc2ccc(C#N)cc2)cc1 | 2.55% | 34.2% | 45.6% | 12.1% | 65.3% | 6.7%
O=C(O)C(=O)C(c1ccccc1)c1ccccc1 | -0.4% | 6.9% | -21.1% | -29.1% | -22.9% | -5.3%
O=C(O)/C=C(/Br)c1ccccc1 | -28.9% | 7.9% | -13.8% | -1.55% | 1.4% | -24.4%

Structure (SMILES) | growth inhibition [1] | growth inhibition [2] | growth inhibition [3] | growth inhibition [4] | growth inhibition [5] | growth inhibition [6]
Clc1cnc2ccccc2c1 | 24.4% | 6% | 14.1% | 22.8% | 2.7% | 28.8%
C[Si](C)(C)CSC#N | -16.6% | 6.45% | 12.5% | 4.65% | 2.75% | 11.5%
CS(=O)(=O)c1ccc(N2CCCCC2)c([N+](=O)[O-])c1 | 29.9% | 6.05% | 27.6% | 16.7% | 10.9% | -4.9%
Cc1ncc(COP(=O)(O)O)c(C)c1O | -15.7% | -10.1% | -33.5% | -33.6% | -31.3% | -13.6%
C=C1C(=O)OC2CC(=C)C3CC=C(C)C3CC12 (centres undefined) | 41.8% | 21.5% | 19% | 41.6% | 25.8% | 44.1%
O=C1CS/C(=N/C(=O)Nc2ccc(Cl)cc2)N1 | -1.9% | 32.5% | 16.1% | -9.55% | -6.95% | 14.5%
Cc1ccc(-n2[nH]nc(C#N)c2=O)cc1 | -6.75% | -20.6% | -23.9% | -1.25% | -27.1% | 5.65%
CC(=O)OCC1OC(n2c(=S)n(-c3ccc([N+](=O)[O-])cc3)c(=O)c3ccccc32)C(OC(C)=O)C(OC(C)=O)C1OC(C)=O (centres undefined) | -6.3% | 19.1% | -9.55% | 19% | 11.8% | 9.1%
O=C1C=CC(=NN=c2c3ccccc3oc3ccccc23)C=C1 | -11.3% | -3.35% | 4% | -20.9% | 12.7% | 0.1%
O=C(COc1ccc(Cl)cc1)Oc1c(Cl)cc(Cl)cc1Cl | 96.4% (active) | 97.8% (active) | 98.7% (active) | 96.8% (active) | 98.2% (active) | 98% (active)
CC1(C)CN(CCC#N)C(c2ccc([N+](=O)[O-])cc2)O1 (centres undefined) | 2.95% | 3.3% | 8.1% | -9.4% | 14% | -14.8%
CCCCn1c(-c2ccccc2)cs/c1=N\NC(=O)Cn1c(C)nc2ccccc21 | -30.8% | -8.3% | -8.4% | 18.9% | -3.25% | -16.8%
CC(NC(=O)OCc1ccccc1)C(=O)Nc1ccc(C(=O)O)c(O)c1 (centres undefined) | 5.55% | -5.1% | 11.9% | -9% | 45.1% | -10.8%
O=C(O)CC[C@H](NC(=O)c1ccc(-n2nc3ccc(O)cc3nc2=O)cc1)C(=O)O | -6.65% | -8.25% | 11.9% | 9.95% | 33.8% | 14.5%
Clc1cccc(N2CCN(CCN3CCc4c([nH]c5ccccc45)C3c3cccnc3)CC2)c1 (centres undefined) | 2.2% | -21.7% | -7.85% | 9.45% | -9.75% | -12%
CN1CCc2cc3c(cc2C(=O)Cc2ccc4c(c2C1)OCO4)OCO3 | -14.7% | -13.8% | -8.35% | 10.4% | -13.4% | -27.3%
CCCCC1SCC(=O)N1c1nncs1 (centres undefined) | 6.35% | 24% | 5.4% | -3.8% | 16.7% | -3.2%
CCOC(=O)CCCCCCCCCC[N+](CC)(CC)CC(=O)c1ccc(NC(C)=O)cc1 | -1.05% | -2.35% | 3.5% | 12.3% | 16.8% | -0.1%
Nc1ccccc1C(=O)CC1OC(=O)c2ccccc21 (centres undefined) | 19.6% | 12.1% | 7.35% | 4% | 7.8% | -13.7%

Source: PubChem BioAssay (NCI)
